# Activity calls are given as the source filed them. How the source made its calls: active means hit-call score of the fitted dose curve at least 0.9, where 1 is the maximum; inactive means score below 0.9.
# Assay: ATG_CMV_CIS: Attagene CIS-FACTORIAL HepG2 Assay for human CMV (Internal Marker) (AID 2282928);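 further: endpoint acts as a background internal control marker rather than a target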
# Conditions: HepG2 CMV promoter reporter, transcription factor profiling; actives raise or lower the signal
# Method: ATG_CIS is a cell-based, multiplexed-readout assay that uses HepG2, a human liver cell line, with measurements taken at 24 hours after chemical dosing in a 24-well plate.ATG_CMV_CIS is one of 52 assay component(s) measured or calculated from the ATG_CIS assay. It is designed to make measurements of mRNA induction, a form of inducible reporter, as detected with fluorescence intensity signals by Reverse transcription polymerase chain reaction (RT-PCR) and Capillary electrophoresis technology.Data from the assay component ATG_CMV_CIS was analyzed into 1 assay endpoint. This assay endpoint, ATG_CMV_CIS, was analyzed with bidirectional fitting relative to DMSO as the negative control and baseline of activity. Using a type of inducible reporter, measures of mRNA for gain or loss-of-signal activity can be used to understand the background control at the transcription factor-level as they relate to the gene . Furthermore, this assay endpoint can be referred to as a secondary readout, because this assay has produced multiple assay endpoints where this one serves a background control function. To generalize the intended target to other relatable targets, this assay endpoint is annotated to the background measurement intended target family, where the subfamily is internal marker.
# Human liver HepG2 cells are transiently transfected with multiple reporter transcription units (MRTUs) in 6-well plates using FuGene 6 reagent (Roche; 3 ml FuGene/1 mg DNA). The MRTU constructs are regulated by a cis-regulating element (promoter). […] A major difference between the CIS and TRANS system is that in CIS activities of endogenous TFs are measured, whereas the TRANS assay evaluates changes in activities of exogenous, chimeric NR-Gal4 proteins. […] At the end of 24 hour incubation, total RNA was isolated using TriZol reagent (Invitrogen). The isolated RNA is then reverse-transcribed using oligo(dT) primer and Mo-MLV reverse transcriptase (Invitrogen) with DNAse I (Ambion) treatment for 30 min. The one-tenth of the produced cDNA was amplified by PCR using Taq DNA polymerase (Invitrogen) and two reporter sequence-specific primers. The PCR products were fluorescently labeled by primer extension with 6-arboxyfluorescein (6-FAM) 5'-labeled reporter sequence-specific primer (2 min at 95 C, 20 s at 68 C and 10 min at 72 C) and these products were digested with 5U of HpaI (New England Biolabs) for 2h at 37 C. The fragments were purified using Qiaquick PCR columns (Qiagen), analyzed on an ABI 3130xL genetic analyzer (Applied Biosystems) with peak positions identified by using a set of X-rhodamine (ROX)-labeled MapMarker1000 molecular weight standards (BioVentures). The raw capillary electrophoresis data was processed using Attagraph software (Attagene).
SMILES,outcome,AC50
CCOC(C=C(C)CCC=C(C)C)OCC,inactive,
Oc1ccc2c(c1)CCC2,inactive,
COC(F)(C(F)F)C(F)(F)F (stereo not given),inactive,
NC(=O)C(F)(F)C(F)(F)C(F)(F)C(F)(F)C(N)=O,inactive,
C[C@]12CC[C@H]3C(=CCc4cc(O)ccc43)[C@@H]1CCC2=O,inactive,
CCCC(=O)OCC(COC(=O)CCC)OC(=O)CCC,,69.3 µM (active)
COc1ccccc1C=O,inactive,
Cc1cccc(C)n1,inactive,
CCOC(OCC)OCC,inactive,
CCCCOC(=O)[C@H](C)O,inactive,
O=C1C=CC(=O)N1c1ccc(Cc2ccc(N3C(=O)C=CC3=O)cc2)cc1,inactive,
CCCCCC/C=C/CCCCCCCC(=O)O,inactive,
O=C=Nc1cccc2c(N=C=O)cccc12,inactive,
CCN(CCO)S(=O)(=O)C(F)(F)C(F)(F)C(F)(F)C(F)(F)C(F)(F)C(F)(F)C(F)(F)C(F)(F)F,inactive,
CCCCCCCC/C=C\CCCCCCCC(=O)N(C)CC(=O)O,inactive,
CCC(C)CO (stereo not given),inactive,
CCN(CC)c1ccc2c(c1)Oc1cc(N(CC)CC)ccc1C21OC(=O)c2ccccc21,inactive,
CC1=CCC(=O)O1,inactive,
CC(C)(C)C(=O)C1C(=O)c2ccccc2C1=O,,30.1 µM (active)
CCOC(=O)C1CC(=O)C(=C(O)C2CC2)C(=O)C1 (stereo not given),inactive,

SMILES,outcome,AC50
CC1CCCCC1,inactive,
OCC(F)(F)C(F)(F)C(F)(F)C(F)(F)C(F)(F)C(F)(F)CO,inactive,
CCOC(=O)CC(=O)C(F)(F)C(F)(F)F,inactive,
CC(C)CCCC(C)CCO (stereo not given),inactive,
Cc1ccc(S(=O)(=O)C(I)I)cc1,inactive,
Cc1ccc2c(c1)OCC(=O)CO2,inactive,
O=C1c2ccccc2C(=O)c2c(Cl)cccc21,inactive,
OCCCC(F)(F)C(F)(F)C(F)(F)C(F)(F)C(F)(F)C(F)(F)C(F)(F)C(F)(F)F,inactive,
CCc1cccc(C)c1N(C(=O)C(=O)O)C(C)COC (stereo not given),inactive,
Brc1ccccn1,inactive,
OCC(F)(F)C(F)(F)C(F)(F)C(F)(F)C(F)(F)C(F)(F)C(F)(F)C(F)(F)CO,inactive,
CCCCCCCCCCCCC[N+](C)(C)Cc1ccccc1,inactive,
Oc1ccc(C2(c3ccc(O)c(C4CCCCC4)c3)CCCCC2)cc1C1CCCCC1,,8.9 µM (active)
O=C(c1ccccc1)c1ccc(O)cc1O,,123 µM (active)
CCCCCCCCCCCCCC[P+](CCCC)(CCCC)CCCC,inactive,
CCC(Cc1c(I)cc(I)c(N)c1I)C(=O)O (stereo not given),,62.6 µM (active)
CN(C)C(C)(C)CO,inactive,
NCC(F)(F)C(F)(F)C(F)(F)C(F)(F)C(F)(F)C(F)(F)F,inactive,
CSc1ccc(Cl)cc1,inactive,
CN(N=O)C(=O)N[C@@H]1[C@@H](O)[C@H](O)[C@@H](CO)O[C@@H]1O,inactive,

# Source: PubChem BioAssay (EPA / NIEHS)
